The source of these data is PubChem BioAssay.

A short description of experiment [1]: inhibitors of TNFa-induced NFkB p65 translocation, primary screen, imaging, HUVEC, MLSMR starter and 10KST1 sets (AID 438;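 active means inhibition above 20% together with a positive visual image hit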;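 further: compound added about 3h40 before a 20 min TNFalpha stimulation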;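 on inhibition: signal is the nuclear over cytoplasmic p65 intensity ratio per well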). Conditions: HUVEC TNFa-induced p65 nuclear translocation; cell count: measured here: nuclei count (cytotoxicity indicator), at 2.08 µM; inhibition: at 2 µM, stronger effect = higher value, 0% TNFa-plus-vehicle, 100% no-TNFa wells.
A short description of experiment [2]: inhibitors of mutant huntingtin aggregation, primary screen, imaging, exon1htt(103Q)mCFP cells, high-content imaging (AID 483;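 active means visual image review flags a hit and inhibition of aggregation exceeds 20%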;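 further: compound exposure lasted 3 days before fixation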;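 on nuclei count: percent of the per-plate median nuclei count of sample wells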). Conditions: exon1htt(103Q)mCFP cell line, aggregate imaging, at 2 µM; inhibition of aggregation: stronger effect = higher value; nuclei count: measured here: cell count, toxicity.
Experiment [3] is described as follows: inhibitors of E-selectin induction by TNFa, primary screen, imaging, HUVEC, immunofluorescence, MLSMR starter and 10KST1 sets (AID 487;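 active means visually confirmed hit in the image check and inhibition above 20%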;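 on inhibition: signal is fraction of cell area covered by stained E-selectin grains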;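 on nuclei count: 100% = median nuclei count of all wells on the same plate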). Conditions: HUVEC TNFalpha-induced E-selectin immunofluorescence imaging, at 2 µM; inhibition: stronger effect = higher value; nuclei count: measured here: cell number, toxicity.
Experiment [4] deals with Voltage-gated potassium channel subunit beta-2 (Rattus norvegicus) (UniProt P62483). Description: KvBeta enzyme negative modulators, primary screen, biochemical, NADPH fluorescence (AID 622).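 Further: slope of raw intensity against log time taken from 70 to 1610 s.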 The conditions noted are these: recombinant KvBeta, 4-cyanobenzaldehyde reduction, at 10 µM, stronger effect = higher value.
For experiment [5] the target is unchanged. As to the kind of experiment: KvBeta positive modulators, primary screen, biochemical, NADPH fluorescence (AID 623;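 active means NADPH fluorescence slope more negative than the mean of all samples by about 3 SD, 99.7% confidence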;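 further: fluorescence intensity change per second fitted from 20 to 320 s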). Conditions: Recombinant KvBeta, NADPH fluorescence decrease slope, 10 min; at 10 µM; stronger effect = lower value.
In experiment [6] the target is Alpha-2C adrenergic receptor (Homo sapiens) (UniProt P18825). As to the kind of experiment: modulators of alpha2C/GIRK thallium flux, primary screen, cell-based, HEK293 alpha2C/GIRK1/2 (AID 624;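 active means fluorescence slope after compound addition differing from the mean of all screened samples at 99.7% confidence, in either direction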;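 further: slope of fluorescence ratio to pre-addition baseline per second over 15 to 24 s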). Conditions: thallium flux BTC fluorescence, at 10 µM, actives lie on both sides.
A short description of experiment [7]: inhibitors of Sendai virus-induced IRF3 signaling, primary screen, TLR/RLR signaling modifier project, cell-based, Sendai virus stimulus, luciferase, 10K MLSCN set (AID 602276;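 active means inhibition at or above 50% at 10 µM; inactive means inhibition below 50%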;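 further: firefly luciferase from ISG56 promoter only with Renilla not read in this screen; 0% = Sendai virus plus DMSO and 100% = medium plus DMSO without virus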). The conditions noted are these: HEK293 RL24 IRF3 luciferase reporter, at 10 µM, stronger effect = higher value. In general terms: A reporter such as luciferase makes a cellular process visible.
Experiment [8] in a line: inhibitors of poly I:C-induced TLR3 signaling, primary screen, cell-based, poly I:C stimulus, luciferase, 10K MLSCN set (AID 602277;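 active means inhibition of the reporter signal at or above 50%; inactive means inhibition below 50%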). The conditions noted are these: HEK293-TLR3 RL24 IRF3 luciferase reporter, at 10 µM, stronger effect = higher value.

Active and inactive are the calls of the source.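 How the source made its calls, unless noted: active means fluorescence slope higher than the sample average by over 3 SD (cut at about -0.22 in these data, passing the limit was not always enough); inactive means the rest.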

Chain of Alpha-2C adrenergic receptor (Homo sapiens) (P18825 whole entry, looked up): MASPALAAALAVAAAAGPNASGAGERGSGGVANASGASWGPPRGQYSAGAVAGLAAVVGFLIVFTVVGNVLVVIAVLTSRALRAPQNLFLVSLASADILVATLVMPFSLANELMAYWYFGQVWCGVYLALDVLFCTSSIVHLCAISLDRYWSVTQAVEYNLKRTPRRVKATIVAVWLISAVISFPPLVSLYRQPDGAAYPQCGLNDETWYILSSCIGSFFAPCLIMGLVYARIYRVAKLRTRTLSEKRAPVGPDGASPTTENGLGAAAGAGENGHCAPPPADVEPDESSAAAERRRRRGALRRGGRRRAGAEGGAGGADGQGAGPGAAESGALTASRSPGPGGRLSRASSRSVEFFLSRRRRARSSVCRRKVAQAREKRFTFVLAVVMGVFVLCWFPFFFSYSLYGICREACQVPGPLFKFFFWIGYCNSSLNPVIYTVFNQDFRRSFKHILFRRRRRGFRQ
Chain of Voltage-gated potassium channel subunit beta-2 (Rattus norvegicus) (P62483 whole entry, looked up): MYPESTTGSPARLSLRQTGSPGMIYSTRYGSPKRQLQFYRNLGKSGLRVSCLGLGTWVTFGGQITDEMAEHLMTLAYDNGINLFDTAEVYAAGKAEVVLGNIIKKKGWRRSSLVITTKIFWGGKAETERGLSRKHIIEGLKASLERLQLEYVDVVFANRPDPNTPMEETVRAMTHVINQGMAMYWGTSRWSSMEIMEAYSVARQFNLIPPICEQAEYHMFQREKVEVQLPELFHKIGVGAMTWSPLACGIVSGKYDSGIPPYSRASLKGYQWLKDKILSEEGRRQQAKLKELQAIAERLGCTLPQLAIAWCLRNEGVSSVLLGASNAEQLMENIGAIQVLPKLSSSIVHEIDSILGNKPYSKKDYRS

What is called inhibition is the relative decrease from the control value, in per cent. In the case of `COCCNC(=O)CN(C)S(=O)(=O)c1ccc(Br)cc1`, the cell count in experiment [1] was 465. Also, the inhibition in experiment [1] is 2.1% (inactive); in experiment [3], 24.8% (inactive); in experiment [7], 11.2% (inactive); in experiment [8], 12.3% (inactive). Besides, in experiment [2], the inhibition of aggregation was -10.4% (inactive). Besides, the nuclei count stood at 106% in experiment [2] and 110% in experiment [3]. Moreover, the fluorescence slope in experiment [4] is -0.507 (inactive). For the same compound, in experiment [5], the NADPH fluorescence slope was -3.7e-05 (inactive). Moreover, in experiment [6], the slope is 0.00533 (inactive).

Take `CC(OC(=O)C1CC=CCC1C(N)=O)C(Cl)=C(Cl)Cl` (centres undefined): the cell count in experiment [1] is 326. The inhibition is 1.3% (inactive) in experiment [1], -94.9% (inactive) in experiment [3], -2.75% (inactive) in experiment [7] and 6.78% (inactive) in experiment [8]. The inhibition of aggregation in experiment [2] is -6% (inactive). The nuclei count in experiment [2] was 108%; in experiment [3], 132%. The fluorescence slope in experiment [4] was -0.506 (inactive). For the same compound, the NADPH fluorescence slope in experiment [5] is -1.1e-05 (inactive). Besides, the slope in experiment [6] was 0.00744 (inactive).

For the compound `Cc1ccc(C)c(N2CCN(C(=O)CCCn3c(=S)[nH]c4cc5c(cc4c3=O)OCO5)CC2)c1`, the cell count in experiment [1] was 494. Also, the inhibition in experiment [1] is 2.5% (inactive); in experiment [3], -37.7% (inactive); in experiment [7], 0.122% (inactive); in experiment [8], 17.7% (inactive). Besides, the inhibition of aggregation in experiment [2] was -3.8% (inactive). Besides, the nuclei count amounted to 109% in experiment [2] and 114% in experiment [3]. For the same compound, the fluorescence slope in experiment [4] was -0.433 (inactive). For the same compound, the NADPH fluorescence slope in experiment [5] was 1.2e-05 (inactive). In addition, the slope in experiment [6] was 0.00641 (inactive).

Turning to `CCOC(=O)c1c(NC(=O)c2ccn(CC)n2)sc2c1CCCC2`, the cell count in experiment [1] stood at 680. Also, the inhibition in experiment [1] was -10.9% (inactive); in experiment [3], -71.6% (inactive); in experiment [7], 3.28% (inactive); in experiment [8], -1.94% (inactive). Also, the inhibition of aggregation in experiment [2] is -3.6% (inactive). The nuclei count in experiment [2] was found to be 97.6%; in experiment [3] it was 114%. The fluorescence slope in experiment [4] was -0.123 (inactive). Also, the NADPH fluorescence slope in experiment [5] is -1.5e-06 (inactive). In experiment [6], the slope was 0.00291 (inactive).

In the case of `COc1ccccc1CC(=O)NCc1ccc2c(c1)OCO2`, the cell count in experiment [1] was 372. For the same compound, the inhibition in experiment [1] is -0.6% (inactive); in experiment [3], -81% (inactive); in experiment [7] it was 7.81% (inactive); in experiment [8], -10.6% (inactive). Further, in experiment [2], the inhibition of aggregation was -2.1% (inactive). Moreover, the values for the nuclei count in experiment [2] and in experiment [3] were 101% and 114%, respectively. Further, the fluorescence slope in experiment [4] was -0.392 (inactive). Moreover, the NADPH fluorescence slope in experiment [5] is -5.4e-05 (inactive). Further, the slope in experiment [6] is 0.00532 (inactive).

For the compound `Cn1nc(C(=O)N2CCOCC2)c2ccccc2c1=O`, in experiment [1], the cell count was 321. In addition, the inhibition was 5.2% (inactive) in experiment [1], -79.4% (inactive) in experiment [3], 9.89% (inactive) in experiment [7] and 32% (inactive) in experiment [8]. Besides, the inhibition of aggregation in experiment [2] was 12.2% (inactive). For the same compound, the nuclei count stood at 109% in experiment [2] and 130% in experiment [3]. In experiment [4], the fluorescence slope is -0.43 (inactive). In addition, the NADPH fluorescence slope in experiment [5] is -3.1e-05 (inactive). Moreover, in experiment [6], the slope was 0.00337 (inactive).

For `O=C(O)Cn1nc2ccccc2n1`, the cell count in experiment [1] is 396. Further, the inhibition in experiment [1] is 5% (inactive); in experiment [3], -55.1% (inactive); in experiment [7], 14.6% (inactive); in experiment [8], 11.8% (inactive). The inhibition of aggregation in experiment [2] was 10.5% (inactive). Moreover, the nuclei count in experiment [2] was 100%; in experiment [3], 98.8%. Also, the fluorescence slope in experiment [4] was -0.4 (inactive). For the same compound, in experiment [5], the NADPH fluorescence slope was 1.5e-05 (inactive). The slope in experiment [6] was 0.00551 (inactive).

Regarding `CCC(=O)Nc1c2c(nn1-c1ccccc1C)CSC2`, the cell count in experiment [1] was 592. Besides, the inhibition in experiment [1] was 8.9% (inactive); in experiment [3] it was 31.2% (inactive); in experiment [7], 14.2% (inactive); in experiment [8] it was 21.4% (inactive). Further, the inhibition of aggregation in experiment [2] is -2.1% (inactive). Further, the figures for the nuclei count in experiment [2] and in experiment [3] were 114% and 99.7%, respectively. Further, the fluorescence slope in experiment [4] was -0.614 (inactive). Besides, in experiment [5], the NADPH fluorescence slope was -1.7e-05 (inactive). Besides, the slope in experiment [6] is 0.00682 (inactive).

Consider `O=C(Nc1cccc(F)c1)C1C2C=CC3(CN(CCCN4CCOCC4)C(=O)C13)O2` (centres undefined), for which the cell count in experiment [1] worked out at 661. Besides, the inhibition in experiment [1] is -5.5% (inactive); in experiment [3], -75.2% (inactive); in experiment [7], -14.3% (inactive); in experiment [8], 12.3% (inactive). In addition, in experiment [2], the inhibition of aggregation was -27.1% (inactive). The nuclei count amounted to 118% in experiment [2] and 116% in experiment [3]. Moreover, the fluorescence slope in experiment [4] is -0.548 (inactive). Moreover, the NADPH fluorescence slope in experiment [5] is -3.3e-05 (inactive). For the same compound, the slope in experiment [6] was 0.00626 (inactive).

Regarding `COC(=O)C1=C(C)Nc2nnnn2C1c1cccs1` (centres undefined), in experiment [1], the cell count was 536. Further, the inhibition is -8.8% (inactive) in experiment [1], -19.9% (inactive) in experiment [3], 4.45% (inactive) in experiment [7] and 20.5% (inactive) in experiment [8]. For the same compound, the inhibition of aggregation in experiment [2] is -0.9% (inactive). Also, the nuclei count in experiment [2] was determined as 107%; in experiment [3], 62.5%. Also, the fluorescence slope in experiment [4] is -0.599 (inactive). In addition, in experiment [5], the NADPH fluorescence slope is -6.8e-05 (inactive). For the same compound, the slope in experiment [6] is 0.0058 (inactive).

Consider `CCCCCCOC(=O)C(C#N)c1nc2ccccc2nc1N1CCCCC1` (centres undefined), for which the cell count in experiment [1] amounted to 513. Also, the inhibition in experiment [1] was 5.7% (inactive); in experiment [3], -28.3% (inactive); in experiment [7], 6.89% (inactive); in experiment [8], 23.9% (inactive). Moreover, the inhibition of aggregation in experiment [2] is 6.3% (inactive). Besides, the nuclei count turned out to be 89.3% in experiment [2] and 137% in experiment [3]. The fluorescence slope in experiment [4] is -0.393 (inactive). The NADPH fluorescence slope in experiment [5] is 3.7e-05 (inactive). Besides, the slope in experiment [6] was 0.00357 (inactive).

Turning to `Cn1c(=N)n(CC(=O)O)c2ccccc21`, the cell count in experiment [1] turned out to be 681. In addition, the inhibition in experiment [1] is -13.8% (inactive); in experiment [3] it was -51.5% (inactive); in experiment [7] it was 9.99% (inactive); in experiment [8] it was 11.8% (inactive). In addition, the inhibition of aggregation in experiment [2] was 6.2% (inactive). Also, the nuclei count in experiment [2] was 114%; in experiment [3], 131%. For the same compound, the fluorescence slope in experiment [4] is -0.595 (inactive). In addition, the NADPH fluorescence slope in experiment [5] is -2.3e-05 (inactive). The slope in experiment [6] is 0.00551 (inactive).

As for `CCn1c(Cc2ccccc2)nnc1SCC(=O)Nc1cc(C)on1`, the cell count in experiment [1] was 629. Further, the inhibition was -3.3% (inactive) in experiment [1], -15.6% (inactive) in experiment [3], -8.42% (inactive) in experiment [7] and 23% (inactive) in experiment [8]. In addition, in experiment [2], the inhibition of aggregation is 5.6% (inactive). Further, the values for the nuclei count in experiment [2] and in experiment [3] were 102% and 112%, respectively. Moreover, the fluorescence slope in experiment [4] was -0.513 (inactive). Further, in experiment [5], the NADPH fluorescence slope was -3.3e-05 (inactive). In experiment [6], the slope was 0.0074 (inactive).

In the case of `COc1ccc2c(c1)C(C)=CC(C)(C)N2C(=O)C(C)N1C(=O)c2ccccc2C1=O` (centres undefined), the cell count in experiment [1] came to 637. The inhibition in experiment [1] is 4.5% (inactive); in experiment [3], 21.2% (inactive); in experiment [7], 5.4% (inactive); in experiment [8], 5.89% (inactive). In experiment [2], the inhibition of aggregation is 7.1% (inactive). Also, the nuclei count turned out to be 108% in experiment [2] and 118% in experiment [3]. Moreover, the fluorescence slope in experiment [4] was -0.612 (inactive). Further, the NADPH fluorescence slope in experiment [5] was -1.8e-05 (inactive). The slope in experiment [6] was 0.00489 (inactive).
